Screening data from PubChem.
Sampled rows, rich in hits. Any-hit rate of the full collection: about 8.7%.
ALOX12 inh: ALOX12 (human) lipoxygenase inhibition. P18054. purified 12hLO, xylenol orange hydroperoxide absorbance. Potency, µM (series often up to 108 µM), usual class: inhibitors. hit rate 1.1% among 580,000. AID 1671190
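Purified human 12hLO at 150 nM in 25 mM Hepes, 0.01% Triton X-100, pH 7.0, preincubated 15 min at room temperature with compound. Reaction started with 40 uM arachidonic acid, 30 min at room temperature. Hydroperoxide measured by Fe-xylenol orange, 573/405 nm absorbance ratio.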
JMJD2A Tudor inh: blocks the human JMJD2A Tudor domain. O75164. AlphaScreen JMJD2A-Tudor / H3K4me3 peptide binding. Potency, µM (highest dose often 114 µM), actives largely listed as inhibitors. hit rate 4.4% among 390,000. AID 504339; note: nearly all actives have a fitted effect of over 50% in size
HP1b chromo inh: inhibitors of HP1-beta chromodomain binding to methylated histone tails | P83916 | AlphaScreen HP1-beta / biotin-H3K9me3 peptide binding | Potency, µM (doses to about 114 µM), actives largely listed as inhibitors | hit rate 0.56% among 390,000; note: nearly all actives have a fitted effect of over 70% in size
Target sequence (P83916 whole entry, looked up): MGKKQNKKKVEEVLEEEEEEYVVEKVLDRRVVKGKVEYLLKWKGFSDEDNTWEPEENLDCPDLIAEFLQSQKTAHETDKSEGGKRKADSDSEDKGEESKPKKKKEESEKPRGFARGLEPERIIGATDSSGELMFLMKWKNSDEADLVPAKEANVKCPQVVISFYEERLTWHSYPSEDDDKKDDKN
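AlphaScreen: HP1-beta (50 nM) preformed 30 min with biotin-H3(1-18)K9me3 peptide (50 nM) in PBS pH 7.4, 0.01% Tween-20. Compound added for 30 min at RT, then streptavidin donor/nickel chelate acceptor beads (10 ug/mL) for 30 min.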
G9a inh: blocks human histone lysine methyltransferase G9a. G9a H3K9 monomethylation, AlphaScreen, 2 h. Q96KQ7. Potency, µM (doses to about 102 µM), usual class: inhibitors. hit rate 8.8% among 350,000; note: nearly all actives have a fitted effect of over 75% in size
Target sequence (Q96KQ7 913-1193 limits assumed): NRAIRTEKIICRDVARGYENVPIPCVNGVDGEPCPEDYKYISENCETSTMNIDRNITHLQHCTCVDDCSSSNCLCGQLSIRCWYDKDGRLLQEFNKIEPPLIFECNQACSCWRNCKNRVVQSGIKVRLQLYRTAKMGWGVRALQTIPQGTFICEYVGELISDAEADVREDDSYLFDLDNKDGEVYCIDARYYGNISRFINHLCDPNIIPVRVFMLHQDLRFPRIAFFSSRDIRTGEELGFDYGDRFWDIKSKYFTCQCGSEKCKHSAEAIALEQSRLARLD
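Readings reflect AlphaScreen signal from monomethyl-H3K9 antibody detection. HMT at 20 nM; substrate b-H3K9 500 nM; cofactor SAM 20 uM; 2 h RT reaction; compounds tested as titrations in qHTS with 15 min preincubation.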
Sfp inh: Sfp phosphopantetheinyl transferase inhibition; hit rate 3.5% among 310,000; Potency, µM, actives largely listed as inhibitors; Biochemical Sfp PPTase activity, qHTS; Q9F4F7;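 note: the enzyme is Sfp with the accession as filed and its product quenches rhodamine fluorescence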
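Fluorescence-quenching assay with 15 nM Sfp, 5 uM rhodamine-CoA and 12.5 uM BHQ-2-labelled ybbR peptide in pH 7.6 Hepes/MgCl2 buffer. Enzyme was pre-incubated with compound for 15 min at room temperature. Rate was taken from the 30-min fluorescence change (525/598 nm).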
BAZ2B block: BAZ2B (human) inhibition; Q9UIF8; AlphaScreen BAZ2B-H3K14Ac peptide displacement; Potency, µM (highest dose often 114 µM), most hits filed as inhibitors; hit rate 4.4% among 360,000; note: nearly all actives have a fitted effect of over 60% in size
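Complex of BAZ2B and biotin-H3K14Ac (50 nM apiece) forms over 30 min at RT, then faces library compounds up to 110 uM for another 30 min; AlphaScreen beads added, 20 min dark incubation, luminescence read.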
Hits are given with their value; – = inactive; ? = inconclusive; · = no result given; ! = a repeat was not active; [ ] = dose if it differs, or a comment. Calls come from the whole dose curve; as a rule, active = well fitted curve in the direction sought with a large enough effect; inconclusive = small, poorly fitted or top-dose-only effect, or another doubt; inactive = no such curve, though single readings can be large; an effect the other way counts as inactive or inconclusive.

SMILES	ALOX12 inh	JMJD2A Tudor inh	HP1b chromo inh	G9a inh	Sfp inh	BAZ2B block
Cc1cc(Cl)cc2c1NC(=O)[C@]21[C@@H]2C(=O)N(Cc3ccccc3)C(=O)[C@@H]2[C@@H]2CCCN21	?	?	–	?	–	?
CCCn1cc(NC(=O)CC[C@H]2NC(=O)c3ccccc3NC2=O)c(C)n1	–	·	·	·	·	·
COc1ccc(CCNC(=O)CSc2ccc(-c3ccco3)nn2)cc1	–	–	–	–	–	?
Cc1ccc(/C=N/Nc2ccc3ccccc3n2)o1	–	?	–	–	–	?
CC1=CC(=Nc2c(C)n(C)n(-c3ccccc3)c2=O)C=C(C)C1=O	?	–	?	40µM	79µM	–
CC(C)C(C(=O)O)N1C(=O)/C(=C/C=C/c2ccco2)SC1=S (centres undefined)	·	3.55µM	?	3.55µM	20µM	4.47µM
Cc1c(C(=O)O)sc2nc(CSc3nnc(-c4ccc(F)cc4)n3C)[nH]c(=O)c12	–	?	–	35.5µM	–	?
O=C(CCC[C@H]1NC[C@@H]2C[C@H]1CN(Cc1ccccc1)C2)NCc1ccc(N2CCOCC2)cc1	–	·	·	·	·	·
CC(CCNC(=O)c1ccncc1)c1ccccc1 (centres undefined)	–	·	·	·	·	·
CCOc1cc([C@@H]2C[C@H]3CN(c4ccccc4)C(=O)[C@]34CCCN24)ccc1OC	–	–	–	50µM	–	–
CC(=O)c1cccc(OC(=O)c2ccc3c(c2)CCCC3)c1	–	·	·	·	·	·
CC1(C)CCC2=C(O1)c1ccccc1C(=O)C2=O	?	·	·	14µM!	63µM!	·
Cn1c(COc2cccc(C(F)(F)F)c2Cl)nnc1C1CC(N)C1 (centres undefined)	–	·	·	·	·	·
COCCNC(=O)[C@H]1C[C@H](Oc2cccnc2)CN1C(=O)c1cccc(OC)c1	–	·	·	·	·	·
C/C=C/c1ccc(OCCCNC(C)CC)c(OC)c1 (centres undefined)	?	1.78µM	–	?	56.2µM	31.6µM
C=CCn1c(SCCCc2ccccc2)nc2c1c(=O)[nH]c(=O)n2C	–	–	–	45µM	–	–
Cc1ccc(C(=O)OCC(=O)c2ccc(CC(=O)N3CCOCC3)s2)cc1C	–	?	–	?	·	50µM
Cc1ccc(S(=O)(=O)NC(C)C(=O)Nc2cccc([N+](=O)[O-])c2)cc1 (centres undefined)	–	–	–	?	–	–
CN(C(=S)NC(=O)c1ccc(Cl)cc1)C1CCCCC1	–	–	–	8.9µM	50µM	45µM
O=c1c2c3c(sc2n(CCN2CCCCC2)c(=O)n1Cc1ccco1)CCCCC3	–	?	–	50µM	–	–
O=C1N[C@@H](Cc2ccccc2)C(=O)N1CCN1CCOCC1	–	–	–	?	–	–
COc1ccc(NC2CCCN(C(=O)CCn3cccn3)C2)cc1 (centres undefined)	–	–	–	–	–	–
O=C(/C=C\c1ccccc1)Nc1ccc(NC(=O)c2ccco2)cc1	–	10µM	?	–	–	–
O=C1C(=Cc2cccc(O)c2O)SC(=S)N1CCCN1CCOCC1	6.31µM	·	·	·	·	·
CN1CCCC2(Cc3ccccc3CN(C(=O)C3CCCC3)C2)C1 (centres undefined)	–[6.33 µM]	·	·	·	·	·
SMILES	ALOX12 inh	JMJD2A Tudor inh	HP1b chromo inh	G9a inh	Sfp inh	BAZ2B block
O=C(OCc1ccc(F)cc1F)c1cccc([N+](=O)[O-])c1	–	·	·	·	·	·
CC(=O)N(C)c1ccc(N=Nc2c(C)[nH]n(C(N)=S)c2=O)cc1	?	–	–	–	?	–
N#CCC(=O)N1CCN(C(c2ccccc2)c2ccccc2)CC1	–	–	–	·	·	·
Cc1ccc2[nH]c(C)c(CC(=O)NC(C)c3ccc(C)o3)c2c1 (centres undefined)	–	·	·	·	·	·
COc1ccc(CNCc2cccs2)c(OC)c1	–	·	·	·	·	·
C/C=C\C=C/C(=O)Nc1cccc(C2=NOC3(C2)C[C@@H](C(N)=O)N(C(=O)COc2ccc(Cl)cc2)C3)c1 (some centres undefined)	?	71µM	?	?	20µM	?
c1c(CC2CCCC2)nnn1C[C@H]1CC[C@@H]([C@@H]2CC[C@H](Cn3cc(CC4CCCC4)nn3)O2)O1	–	–	–	39.8µM	–	–
CCOC(=O)CN(C(=O)c1snc(C(N)=O)c1N)C(C(=O)NC1CCCCC1)c1ccc(F)cc1 (centres undefined)	–	?	–	–	–	79µM
COc1ccc(C(=O)c2c(C)c3ccccc3n2CC(O)CNC(C)C)cc1 (centres undefined)	–	–	–	45µM	32µM	–
CC(=O)c1[nH]c(C)c(C(C)=O)c1C	?	–	–	–	–	?
Cc1ccc(OCCN2CCN(CC(O)Cn3c4ccccc4c4ccccc43)CC2)cc1 (centres undefined)	?	·	·	8.9µM	45µM	20µM
Cc1cccc(NC(=O)CSc2nc(-c3cccc(C)c3)nc3c2Cc2c(CO)cnc(C)c2O3)c1	–	–	–	–	·	?
CC(C)S(=O)(=O)c1csc(C(=O)NN)c1-n1cccc1	–	–	–	–	–	?
OC(CN1CCN(c2ccccc2)CC1)Cn1c2ccccc2c2ccccc21 (centres undefined)	–	?	–	32µM	–	?
O=C(O)[C@H]1NCCC[C@H]1C(=O)O	·	·	·	6.7µM!	·	·
COc1cc(/C=C2\N=C(c3ccccc3)NNC2=O)cc(OC)c1OC	?	–	–	25.1µM	–	–
CCC(C)NC(=O)CCNC(=O)c1cc2ccc(OC)cc2nc1C (centres undefined)	–	·	·	·	·	·
c1cncc(-c2cc(NCc3cccs3)ncn2)c1	39.8µM	·	·	–[0.501 µM]	–	·
COC(=O)CCC(=O)Nc1ccc(Cl)c(Cl)c1	–	–	–	–	–	–
COC(=O)c1ccc(Cl)cc1NC(=O)N1CC2CCCN2c2ccccc21 (centres undefined)	–	?	–	8.9µM	·	?
CC1(C)C2([N+](=O)[O-])CN3CC1([N+](=O)[O-])CN(C2)C3c1ccc(O)c(O)c1 (centres undefined)	?	?	–	22µM	–	–
COc1ccccc1CNc1ncnc2cc(OC)c(OC)cc12	?	–	–	32µM	–	–
Nc1sc(-c2ccccc2)cc1C(=O)NCCc1ccc(Cl)cc1	40µM	·	·	·	·	·
O=C(NCC(c1cccs1)N1CCOCC1)c1cc(=O)c2ccccc2o1 (centres undefined)	–	·	·	·	·	·
COc1cccc(CC(=O)N2CCC3(CC2)NC(=O)N(c2cccc(Cl)c2)N3)c1	1.41µM	·	·	·	·	·
O=[N+]([O-])c1ccccc1/C=N/N1CCN(c2ccncc2S(=O)(=O)N2CCCCC2)CC1	–	35.5µM	?	?	–	31.6µM
